This is a sample that favours compounds with a hit; in the whole collection about 7.4% have one here.
Rab9 prom act = qHTS Assay for Rab9 Promoter Activators | 2.8% of 320,000 active | Huh7 Rab9 promoter-luciferase reporter, luminescence, 24 h | Potency, µM (titrated, usually from 9.22 µM), without a hit: at the highest dose activation, negative = inhibition, usual class: activators; note: % of control where 0% means no effect; nearly all actives have a fitted effect of over 60% in size
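Cell-based reporter: Huh7 stable for Rab9 promoter-driven luciferase, plated in reduced-serum medium with 10% FBS at 1500 cells/well, compound-treated 24 h at 37 °C, luminescence read after 10 min reagent.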
SMN2 splice up = qHTS Assay for Enhancers of SMN2 Splice Variant Expression. HEK293 SMN2-luciferase splicing reporter, luminescence, 30-36 h. Potency, µM (titrated, usually from 46.1 µM), without a hit: top-dose activity change, positive = activation, actives largely listed as activators. 2.8% of 210,000 active. AID 1458, 2008; note: % of control where 0% means no effect; nearly all actives have a fitted effect of over 55% in size
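qHTS luciferase splicing reporter: luminescence rises when SMN2 exon 7 is included in transfected HEK293 cells. Compound exposure lasted 30-36 h at 37C, with 4.5 mM final sodium butyrate as control, followed by a ONE-Glo read.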
ELG1 genotox = qHTS screen for small molecules that induce genotoxicity in human embryonic kidney (HEK293T) cells expressing luciferase-tagged ELG1. 1.3% of 330,000 active. AID 504466, 2011. HEK293T ELG1-luciferase reporter, luminescence, 16 h. Potency, µM (series often up to 46 µM), for the others: at the top dose activity change, positive = activation, usual class: activators; note: % of control where 0% means no effect; nearly all actives have a fitted effect of over 60% in size
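Reporter readout depends on ELG1 protein level, which increases with genetic stress. After 16 hr compound exposure at 37 °C, luciferase activity was quantified using ONE-Glo.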
NPC1 prom act = qHTS Assay for NPC1 Promoter Activators; Potency, µM (top dose mostly 9.22 µM), for inactives: at the top dose activation, most hits filed as activators; Huh7 NPC1 promoter luciferase reporter, 24 h; 2.4% of 320,000 active; note: % of control where 0% means no effect; nearly all actives have a fitted effect of over 60% in size
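Huh7 cells stably carrying NPC1 promoter–luciferase, plated in Opti-MEM with 10% FBS for 2 h, were exposed to compound in DMSO for 24 h at 37 °C; luciferase reagent was added for 10 min and luminescence read.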
FLuc counter = qHTS profiling assay for firefly luciferase inhibitor/activator using purifed enzyme and Km concentrations of substrates (counterscreen for miR-21 project) | Luciferin 4-monooxygenase (Photinus pyralis), P08659 | purified FLuc, Km substrates, luminescence inhibition | Potency, µM (titrated, usually from 57.5 µM), without a hit: at the highest dose activity change, negative = inhibition, usual class: inhibitors | 6.9% of 360,000 active;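 note: plate controls were vehicle for no effect and reference inhibitor for full effect; nearly all actives have a fitted effect of over 55% in size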
Target sequence (P08659 whole entry, looked up): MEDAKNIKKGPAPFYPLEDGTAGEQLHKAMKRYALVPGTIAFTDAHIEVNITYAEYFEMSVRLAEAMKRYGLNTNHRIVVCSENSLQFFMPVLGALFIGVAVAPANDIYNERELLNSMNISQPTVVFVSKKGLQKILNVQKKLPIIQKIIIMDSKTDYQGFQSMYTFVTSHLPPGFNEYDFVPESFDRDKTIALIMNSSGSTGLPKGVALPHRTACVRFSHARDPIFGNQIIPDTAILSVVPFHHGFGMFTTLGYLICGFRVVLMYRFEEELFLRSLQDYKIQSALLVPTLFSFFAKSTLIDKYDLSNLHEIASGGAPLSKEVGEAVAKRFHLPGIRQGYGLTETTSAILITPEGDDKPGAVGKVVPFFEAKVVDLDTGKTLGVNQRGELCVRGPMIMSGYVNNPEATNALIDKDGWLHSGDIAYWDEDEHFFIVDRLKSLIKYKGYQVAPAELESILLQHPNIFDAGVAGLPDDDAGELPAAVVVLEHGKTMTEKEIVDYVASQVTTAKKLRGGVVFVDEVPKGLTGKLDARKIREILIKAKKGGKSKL
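Purified P. pyralis luciferase (10nM final) with 10uM D-luciferin and 10uM ATP (Km levels) in 50mM Tris acetate pH 7.5, 10mM Mg acetate, 0.01% Tween-20, 0.05% BSA; qHTS 6-point titration, ~60 µM downward; luminescence read.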
The depositor's hits bear a star; ? = inconclusive; . = not tested or not shown; [ ] = another dose, or the depositor's remark. Calls come from the whole dose curve; as a rule, active = well fitted curve in the direction sought with a large enough effect; inconclusive = small, poorly fitted or top-dose-only effect, or another doubt; inactive = no such curve, though single readings can be large; an effect the other way counts as inactive or inconclusive. Potency is the fitted concentration of half-maximal effect.

SMILES	Rab9 prom act	SMN2 splice up	ELG1 genotox	NPC1 prom act	FLuc counter
C/C=C/c1ccc(OCC(=O)Nc2ccc(C(N)=O)cc2)c(OC)c1	4%	1%	0%	-11%	0%
N/C(=N\OC(=O)CCC1CCCC1)c1ccccn1	23%	?	?	25%	0.48µM*
O=C(N/N=C/c1ccccn1)NC12CC3CC(CC(C3)C1)C2	?	.	4%	?	17µM*
CSc1ccc(/C=C/C(=O)c2ccc(O)cc2)cc1	?	-3%	?	24%	3µM*
Cc1ccc(-c2cc3nn(-c4ccccc4)c(N)c3c(=O)o2)cc1	?	-28%	-2%	25%	6µM*
COc1ccccc1C(=O)Nc1ccc(-c2nnn(CC(=O)N3CCN(C(=O)c4ccco4)CC3)n2)cc1	11%	-36%	-11%	-2%	17µM*
COc1cccc(NC(=S)N/N=C2/CCCCc3ccccc32)c1	24%	28µM*	14%	10%	13µM*
COc1cc(C(=O)NS(=O)(=O)c2ccccc2C)ccc1Cc1cn(C)c2ccc(NC(=O)OC3CCCC3)cc12	0%	.	.	6%	11µM*
Cc1ccc(-n2cnc3cc(C(=O)NCc4ccccc4Cl)ccc32)c(C)c1	.	.	.	.	-12%
CC(C)(C)NC(=O)NC(=O)COC(=O)CNS(=O)(=O)/C=C/c1ccccc1	-4%	13%	2%	0%	1%
COc1ccc(OC)c(NC(=O)c2nc3ccccc3s2)c1	9%	2%	5%	11%	-19%
O=C(Nc1ccc(Cl)cc1)N1CC=CCC1	?	-10%	22%	?	17µM*
Cc1ccc(S(=O)(=O)N2CCCC2)cc1C(=O)NCCOc1ccccc1	-6%	.	0%	-10%	1%
O=C1/C(=C/c2ccc(N3CCCC3)cc2)NC(=S)N1C1CC1	?	-12%	-3%	4%	12µM*
C/C(=N/OC(=O)c1c(F)cccc1F)c1nccs1	-1%	4%	-8%	-4%	4.8µM*
Cc1ccc(C(=O)Nc2ncccc2S(=O)(=O)c2ccccc2)cc1	2.8µM*	.	?	2.8µM*	11µM*
O=C(NCc1ccccc1)c1csc(-c2cccnc2)n1	1%	.	-16%	12%	-2%
Cc1ccc(-n2ncc3c(NCCCN4CCOCC4)ncnc32)c(C)c1	-7%	-8%	-2%	1%	-1%
Cc1cc(C(=O)CN2CCC(C)CC2)c(C)n1-c1ccccc1F	-8%	?	?	-8%	1.9µM*
Cc1cc(C)cc(C(=O)N2CCC3(CC2)NCCc2[nH]cnc23)c1	-2%	.	1%	-2%	3%
CC(=O)Nc1ccc2nc(NC(=O)COc3ccccc3)sc2c1	8%	10%	0%	14%	-17%
CCc1ccc(C(=O)COC(=O)c2ccc(-c3nnc(-c4ccccc4)o3)cc2)cc1	0.56µM*	7.9µM*	?	0.89µM*	-4%
CC(C)CC1NC(=O)N(CC(=O)Nc2ccc3c(c2)OCCO3)C1=O (stereo unspecified)	1%	.	0%	-1%	.
O=C(O)c1ccc(NS(=O)(=O)c2cccc3cccnc23)cc1	-5%	-7%	1%	0%	-1%
COc1ccc(C(=O)N(C)Cc2ccc(C)o2)cc1OC1CCN(C(C)=O)CC1	12%	.	2%	1%	-1%
SMILES	Rab9 prom act	SMN2 splice up	ELG1 genotox	NPC1 prom act	FLuc counter
Cc1cc(C(=O)N/N=C/c2cccnc2)cs1	17%	?	7%	0%	?
Cc1ccccc1C(=O)Nc1nc(-c2nnn(-c3ccc(C(C)C)cc3)c2C)ns1	.	.	.	.	-6%
COc1ccc2c(c1)oc(=O)c1cc(OC)ccc12	2.5µM*	.	10µM*	2.5µM*	3µM*
O=C(NCCCN1CCOCC1)c1cc(S(=O)(=O)N2CCOCC2)ccc1Cl	.	.	0%	.	.
Cc1nn(-c2ccccc2)c(N)c1N=Nc1cccnc1	?	13µM*	18µM*	?	13µM*
O=C(Nc1cccc(-c2cn3c(n2)SCC3)c1)c1ccc2ccccc2n1	0.4µM*	13µM*	?	0.28µM*	3µM*
CC1CCc2c(sc(NC(=O)c3ccc(Cl)cc3Cl)c2C#N)C1 (stereo unspecified)	.	0%	.	.	4%
O=C(CC1C(=O)NCCN1CC1CCCCC1)NCc1ccc(F)cc1F (stereo unspecified)	2.8µM*	.	?	2.8µM*	?
CC1CCCC2(C1)NC(=S)N(c1ccccc1)N2 (stereo unspecified)	-10%	-11%	2%	6%	-4%
CC1(c2ccc(OC(F)F)cc2)NC(=O)N(CC(=O)Nc2ccccc2)C1=O (stereo unspecified)	3%	.	8%	-3%	-8%
COc1ccccc1NC(=O)c1c(N=Cc2cccc([N+](=O)[O-])c2)cnn1C	2%	.	6%	-3%	-3%
COc1cccc(NC(=O)Cc2nc(-c3ccccc3)sc2-c2ccc(C)cc2)c1	8%	2%	1%	3%	15µM*
COc1cc(-c2nc3nc[nH]n3c2Nc2ccc(C(C)C)cc2)ccc1O	.	-3%	.	.	?
Cc1ccc(-c2nn(CC(=O)NC3CCCCC3)c3c2cnc2ccc(F)cc23)cc1C	.	.	.	.	-5%
CS(=O)(=O)N1CCN(c2ccc(NC(=O)c3ccc(Br)o3)cc2)CC1	3.2µM*	7.1µM*	1.5µM*	2.8µM*	-15%
COc1ccc(-c2noc(-c3ccc(NC4CCCC4)c([N+](=O)[O-])c3)n2)cc1OC	.	.	.	.	13µM*
Cc1cccc(NC(=O)C(Cc2ccccc2)NS(=O)(=O)c2ccc3c(c2)c(=O)n(C)c(=O)n3C)c1 (stereo unspecified)	.	2%	.	.	3%
COc1ccc2c(c1)C(c1ccc(Cl)cc1)NC(=O)C2 (stereo unspecified)	-3%	.	2%	-2%	0%
COCC(=O)Nc1nc(-c2ccc(-c3ccccc3)cc2)cs1	0.79µM*	.	0%	2.2µM*	?
COc1cccc(/C=N\NC(=O)Cn2nnc3ccccc32)c1O	-26%	.	?	-14%	17µM*
CC1=NN(c2ccccc2)C(=O)/C1=C/N(C)C	-1%	.	0%	-3%	-17%
COc1cc(C2Nc3cccc4cccc(c34)N2)cc(OC)c1OC(C)=O	2%	4%	5%	-2%	17µM*
Cc1cccc(C(=O)NC2CCN(CC(=O)Nc3ccc4c(c3)OCO4)CC2)c1	-20%	.	1%	0%	4%
N#C/C(=C/c1cn[nH]c1-c1ccc(Br)cc1)C(=O)O	-4%	-17%	-19%	-2%	-18%
CCOC(=O)Cc1csc(NC(=O)CSc2ncnc3c2cnn3-c2ccc(OC)cc2)n1	18%	-19%	-17%	-3%	8.5µM*

Assay outcomes as filed in PubChem.
